The whole screen tested about 5,500 compounds, of which about 2,000 (36%) were called active. Another 18% or so got no clear call; they are omitted. No stated cut-off is given here; in the data, active means normalized growth mostly below about 0.91 (no sharp cut-off); inconclusive means no clear call, values can overlap the other calls; inactive means mostly above about 0.92. This is one part of the list.
Test: chemical genetic growth profiling, strain panel (AID 1159580);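 further: tested at 20 µM; growth read once vehicle control cultures reached saturation at 30 °C; 1 = growth at the plate median or of vehicle wells; lower values mean less growth of the strain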
Details: growth OD

Measured: normalized growth

O=C(CCBr)N1CCN(C(=O)CCBr)CC1
inactive: S. cerevisiae deletion strains, locus YJR066W, strain TOR1, active compounds read low 0.961 | S. cerevisiae deletion strains, locus YKL009W, strain mrt4, active compounds read low 0.993 | S. cerevisiae deletion strains, locus YKL068W, active compounds read low 1 | S. cerevisiae deletion strains, locus YKL085W, strain MDH1 (second series), active compounds read low 1.01 | S. cerevisiae deletion strains, locus YKL085W, strain MDH1, active compounds read low 1.01 | S. cerevisiae deletion strains, locus YKL160W, strain elf1, active compounds read low 1.03 | S. cerevisiae deletion strains, locus YKL190W, strain CNB1, active compounds read low 1 | S. cerevisiae deletion strains, locus YKR001C, strain vps1, active compounds read low 0.997 | S. cerevisiae deletion strains, locus YKR026C, strain gcn3, active compounds read low 1.01 | S. cerevisiae deletion strains, locus YKR091W, strain srl3, active compounds read low 1.01 | S. cerevisiae deletion strains, locus YLL001W, strain dnm1, active compounds read low 1.01 | S. cerevisiae deletion strains, locus YLL026W, active compounds read low 1.01 | S. cerevisiae deletion strains, locus YLL041C, strain sdh2, active compounds read low 1.01 | S. cerevisiae deletion strains, locus YLR027C, strain aat2, active compounds read low 1.02 | S. cerevisiae deletion strains, locus YLR039C, strain RIC1, active compounds read low 1 | S. cerevisiae deletion strains, locus YLR058C, strain SHM2, active compounds read low 1.01 | S. cerevisiae deletion strains, locus YLR102C, strain apc9, active compounds read low 0.991 | S. cerevisiae deletion strains, locus YLR113W, strain HOG1, active compounds read low 0.979 | S. cerevisiae deletion strains, locus YLR221C, strain rsa3, active compounds read low 1.01 | S. cerevisiae deletion strains, locus YLR258W, strain gsy2, active compounds read low 1.02 | S. cerevisiae deletion strains, locus YLR262C, strain YPT6 (second series), active compounds read low 1.03 | S. cerevisiae deletion strains, locus YLR262C, strain YPT6, active compounds read low 1.02 | S. cerevisiae deletion strains, locus YLR268W, strain sec22, active compounds read low 1 | S. cerevisiae deletion strains, locus YLR320W, strain mms22, active compounds read low 1.03 | S. cerevisiae deletion strains, locus YLR330W, strain CHS5, active compounds read low 1.01 | S. cerevisiae deletion strains, locus YLR342W, strain FKS1 (second series), active compounds read low 1 | S. cerevisiae deletion strains, locus YLR342W, strain FKS1, active compounds read low 1.02 | S. cerevisiae deletion strains, locus YLR357W, strain rsc2, active compounds read low 1 | S. cerevisiae deletion strains, locus YLR370C, strain arc18, active compounds read low 1.02 | S. cerevisiae deletion strains, locus YLR371W, strain rom2, active compounds read low 0.991 | S. cerevisiae deletion strains, locus YLR384C, strain iki3, active compounds read low 1.02 | S. cerevisiae deletion strains, locus YLR418C, strain cdc73, active compounds read low 1.01 | S. cerevisiae deletion strains, locus YML016C, strain PPZ1, active compounds read low 1.01 | S. cerevisiae deletion strains, locus YML032C, strain rad52, active compounds read low 1 | S. cerevisiae deletion strains, locus YML120C, strain ndi1, active compounds read low 1.02 | S. cerevisiae deletion strains, locus YML124C, strain tub3, active compounds read low 0.991 | S. cerevisiae deletion strains, locus YMR058W, strain fet3, active compounds read low 1.01 | S. cerevisiae deletion strains, locus YMR078C, strain ctf18, active compounds read low 1.01 | S. cerevisiae deletion strains, locus YMR125W, strain sto1, active compounds read low 1.03 | S. cerevisiae deletion strains, locus YMR129W, active compounds read low 1.02 | S. cerevisiae deletion strains, locus YMR205C, strain PFK2, active compounds read low 1.03 | S. cerevisiae deletion strains, locus YMR223W, strain ubp8, active compounds read low 0.999 | S. cerevisiae deletion strains, locus YMR231W, strain pep5, active compounds read low 1.03 | S. cerevisiae deletion strains, locus YMR307W, strain GAS1, active compounds read low 0.993 | S. cerevisiae deletion strains, locus YNL067W, strain RPL9B, active compounds read low 1.01 | S. cerevisiae deletion strains, locus YNL071W, strain lat1, active compounds read low 1.02 | S. cerevisiae deletion strains, locus YNL128W, strain TEP1, active compounds read low 1.01 | S. cerevisiae deletion strains, locus YNL153C, strain GIM3, active compounds read low 1.02 | S. cerevisiae deletion strains, locus YNL183C, strain NPR1, active compounds read low 0.936 | S. cerevisiae deletion strains, locus YNL209W, strain ssb2, active compounds read low 1.02 | S. cerevisiae deletion strains, locus YNL233W, strain BNI4, active compounds read low 1 | S. cerevisiae deletion strains, locus YNL248C, strain rpa49, active compounds read low 1.01 | S. cerevisiae deletion strains, locus YNL250W, strain rad50, active compounds read low 1.01 | S. cerevisiae deletion strains, locus YNL271C, strain bni1, active compounds read low 0.999 | S. cerevisiae deletion strains, locus YNL298W, strain CLA4, active compounds read low 1.01 | S. cerevisiae deletion strains, locus YNL307C, strain MCK1, active compounds read low 0.997 | S. cerevisiae deletion strains, locus YNL322C, strain KRE1 (second series), active compounds read low 1.01 | S. cerevisiae deletion strains, locus YNL322C, strain KRE1, active compounds read low 1.01 | S. cerevisiae deletion strains, locus YNR049C, strain mso1, active compounds read low 1.01 | S. cerevisiae deletion strains, locus YNR052C, strain pop2, active compounds read low 1 | S. cerevisiae deletion strains, locus YOL006C, strain TOP1, active compounds read low 1.02 | S. cerevisiae deletion strains, locus YOL012C, strain htz1 0.666 | S. cerevisiae deletion strains, locus YOL147C, strain pex11, active compounds read low 0.998 | S. cerevisiae deletion strains, locus YOR001W, strain rrp6, active compounds read low 1.01 | S. cerevisiae deletion strains, locus YOR061W, strain CKA2, active compounds read low 1.01 | S. cerevisiae deletion strains, locus YOR069W, strain VPS5, active compounds read low 1.01 | S. cerevisiae deletion strains, locus YOR070C, strain gyp1, active compounds read low 1.02 | S. cerevisiae deletion strains, locus YOR080W, strain dia2, active compounds read low 1.02 | S. cerevisiae deletion strains, locus YOR083W, strain WHI5, active compounds read low 1.02 | S. cerevisiae deletion strains, locus YOR106W, strain vam3, active compounds read low 1.02 | S. cerevisiae deletion strains, locus YOR136W, strain idh2, active compounds read low 0.998 | S. cerevisiae deletion strains, locus YOR144C, strain elg1, active compounds read low 0.993 | S. cerevisiae deletion strains, locus YOR184W, strain ser1, active compounds read low 0.998 | S. cerevisiae deletion strains, locus YOR231W, strain MKK1, active compounds read low 0.985 | S. cerevisiae deletion strains, locus YOR265W, strain rbl2, active compounds read low 1.01 | S. cerevisiae deletion strains, locus YOR270C, strain vph1, active compounds read low 1.08 | S. cerevisiae deletion strains, locus YOR290C, strain snf2, active compounds read low 1 | S. cerevisiae deletion strains, locus YOR316C, strain cot1, active compounds read low 0.999 | S. cerevisiae deletion strains, locus YPL051W, strain arl3, active compounds read low 1.02 | S. cerevisiae deletion strains, locus YPL078C, strain atp4, active compounds read low 1.01 | S. cerevisiae deletion strains, locus YPL106C, strain sse1, active compounds read low 1.03 | S. cerevisiae deletion strains, locus YPL240C, strain hsp82, active compounds read low 1.02 | S. cerevisiae deletion strains, locus YPL241C, strain CIN2, active compounds read low 1.01 | S. cerevisiae deletion strains, locus YPL256C, strain CLN2, active compounds read low 0.996 | S. cerevisiae deletion strains, locus YPR119W, strain clb2, active compounds read low 0.994 | S. cerevisiae deletion strains, locus YPR141C, strain kar3, active compounds read low 0.992 | S. cerevisiae deletion strains, locus YPR163C, strain tif3, active compounds read low 0.994 | S. cerevisiae deletion strains, locus YPR167C, strain met16, active compounds read low 1.01 | S. cerevisiae deletion strains, strain wtn01, active compounds read low 0.989 | S. cerevisiae strains, strain wild type, active compounds read low 1.01

From PubChem BioAssay AID1159580 (chemical genetic matrix, 2015)
